# Reference: the supplement of paper PMC9254222
# Whole data set: some 1,100 compounds, median “Renilla luciferase signal (cell health) relative to plate median” near 0.97, cut for the highest 2% near 1.6. The full list was thinned out, with the highest values kept by preference.
# Test system: HEK293T (UBE3A T485A transfected, BAR Wnt reporter)
# Test: Renilla luciferase signal (cell health) relative to plate median (fold (linear ratio)); higher = higher Renilla signal
# Details: 24 h
# Outline: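 Wnt activity (firefly/Renilla ratio) and cell health (raw Renilla) were read with Dual-Glo luciferase and median-centred plate by plate. HEK293T cells, at 4500 cells/well in white 384-well plates with DMEM plus 10% FBS at 37°C and 5% CO2, carried a transfected BAR firefly luciferase Wnt reporter, TK-Renilla and an expression plasmid. The chemicals were applied by robot at 0.01–100 uM for 24 h, beginning four hours after transfection, and results were averaged across four biological replicates.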
Compound,Renilla luciferase signal (concentration: 0.1 uM),Renilla luciferase signal (concentration: 1 uM),Renilla luciferase signal (concentration: 10 uM),Renilla luciferase signal (concentration: 100 uM),Renilla luciferase signal (concentration: 0.01 uM)
CCOCCOCCO [2-(2-Ethoxyethoxy)ethanol],0.939,1.02,0.906,1.17,
"N[C@@H](Cc1cc(I)c(Oc2ccc(O)c(I)c2)c(I)c1)C(=O)O [3,5,3'-Triiodothyronine]",0.904,1.24,2.47,2.22,
C=CCOC(Cn1ccnc1)c1ccc(Cl)cc1Cl (stereo not drawn) [Imazalil],0.885,0.939,0.777,0.0667,0.797
CCc1cc(C2=C(C(=O)[O-])N(c3ccccc3C(F)(F)F)S(=O)(=O)c3ccccc32)cc2c1OCO2.[K+] [Fandosentan potassium salt],1.01,1.1,0.887,0.331,
"CC1(C)C(=O)N(Cl)C(=O)N1Cl [1,3-Dichloro-5,5-dimethylhydantoin]",0.99,1.06,1.04,0.988,
CN(C)CCCN1c2ccccc2Sc2ccc(Cl)cc21.Cl [Chlorpromazine hydrochloride],1.17,1.23,1.24,0.575,
COC(=O)CCCCC(=O)OC [Dimethyl adipate],0.854,0.917,0.874,1.11,
O=[N+]([O-])c1ccc([O-])cc1.[Na+] [Sodium 4-nitrophenolate],0.98,0.86,0.924,0.669,
COc1ccc2c(c1)c(CC(=O)O)c(C)n2C(=O)c1ccc(Cl)cc1 [Indomethacin],1.09,1.15,1.17,0.248,
Cc1ncc([C@@H](CCCCCCc2ccc3c(n2)NCCC3)CC(=O)O)cn1,0.747,0.794,0.796,0.82,
CN(C)[C@@H]1C(O)=C(C(N)=O)C(=O)[C@@]2(O)C(O)=C3C(=O)c4c(O)cccc4[C@@](C)(O)[C@H]3[C@H](O)[C@@H]12.Cl [Oxytetracycline hydrochloride],0.959,1.35,2.28,0.903,
"CC(C)CCCCCCOC(=O)C1CCCCC1C(=O)OCCCCCCC(C)C (stereo not drawn) [Diisononyl cyclohexane-1,2-dicarboxylate]",0.946,1.13,1.06,1.38,
CCNc1cccc(C)c1 [N-Ethyl-3-methylaniline],1.02,0.916,0.98,0.872,
COCCOCCOC [Bis(2-methoxyethyl) ether],1.08,1.3,1.34,1.31,
CCc1ccc(O)c(C(C)(C)C)c1 [2-tert-Butyl-4-ethylphenol],1.28,1.07,1.02,1.22,
CC[C@H](C)C(=O)O[C@H]1C[C@H](O)C=C2C=C[C@H](C)[C@H](CC[C@@H](O)C[C@@H](O)CC(=O)[O-])[C@H]21.[Na+] [Pravastatin sodium],1.01,0.866,1.1,1.15,
"CN(C)CCCN(C)CCCN(C)C [2,6,10-Trimethyl-2,6,10-triazaundecane]",0.932,0.811,0.918,0.932,
CCCCCCCC(=O)OC [Methyl octanoate],1.03,0.911,1.04,1.61,
"O=C(O)c1cccc(C(=O)O)c1 [1,3-Benzenedicarboxylic acid]",1.04,1.04,1.06,1.35,
c1ccc2c(c1)ccc1ccccc12 [Phenanthrene],0.817,0.792,0.858,0.898,

Compound,Renilla luciferase signal (concentration: 0.1 uM),Renilla luciferase signal (concentration: 1 uM),Renilla luciferase signal (concentration: 10 uM),Renilla luciferase signal (concentration: 100 uM),Renilla luciferase signal (concentration: 0.01 uM)
[Cl-].[Li+],1.03,0.97,0.953,1.14,0.945
Cc1nc(-c2ccccn2)ncc1C(=O)Nn1cc(C)c2cc(F)ccc21,0.941,0.877,1.05,1.02,
CC(=O)O[C@]1(C(C)=O)CC[C@H]2[C@@H]3C=C(Cl)C4=CC(=O)[C@@H]5C[C@@H]5[C@]4(C)[C@H]3CC[C@@]21C [Cyproterone acetate],1.06,0.965,0.849,0.603,
Cc1cn([C@H]2C=C[C@@H](CO)O2)c(=O)[nH]c1=O [Stavudine],0.957,1.07,0.973,0.903,
CC(C(C)N1CC(=O)NC(=O)C1)N1CC(=O)NC(=O)C1 (configuration not stated),0.674,0.785,0.383,0.396,0.735
COc1cc(C=O)ccc1O [4-Hydroxy-3-methoxybenzaldehyde],0.805,0.833,0.848,0.902,
CC(=O)Nc1ccc(O)cc1 [Acetaminophen],0.68,0.735,0.812,1.3,
CC1(C)NC(=O)N(c2ccc([N+](=O)[O-])c(C(F)(F)F)c2)C1=O [Nilutamide],1.05,1.09,0.995,0.268,
CCCCCCCC(=O)O [Octanoic acid],0.834,0.792,0.83,1.09,
S=C([S-])NCCNC(=S)[S-].[Mn+2] [Maneb],1.01,0.995,0.968,0.105,0.874
O=C(Nc1ccc(Cl)cc1)Nc1ccc(Cl)c(Cl)c1 [Triclocarban],1,0.895,0.408,0.021,
O=c1ccn(C2OC(COP(=O)(O)OP(=O)(O)OP(=O)(O)O)C(O)C2O)c(=O)[nH]1 (configuration not stated),0.813,0.949,0.922,2.08,0.681
O=C(O)c1ccccc1 [Benzoic acid],1.21,1.13,1.35,1.77,
C=CCc1ccc(OC)c(OC)c1 [Methyleugenol],0.897,0.832,0.797,0.924,
CCCCOC(=O)c1ccc(O)cc1 [Butylparaben],0.848,0.85,0.756,0.258,
CCOC(=O)COc1cc(-n2ncc(C(F)(F)F)c(C)c2=O)c(F)cc1Cl [Flufenpyr-ethyl],0.957,1.07,1.03,1.51,1.2
NC(=O)c1nc(-c2cccc(-c3cc(F)ccc3OCC(F)(F)C(F)(F)F)c2)n[n-]1.O.[K+],0.946,0.78,0.498,0.0369,
CCCCN1C(=O)[C@@H]([C@H](O)C2CCCCC2)NC(=O)C12CCN(Cc1ccc(Oc3ccc(C(=O)O)cc3)cc1)CC2.Cl [Aplaviroc hydrochloride],0.995,1.01,1.04,2.23,
CN(C)[C@@H]1C(O)=C(C(N)=O)C(=O)[C@@]2(O)C(O)=C3C(=O)c4c(O)cccc4[C@@](C)(O)[C@H]3C[C@@H]12 [Tetracycline],0.672,0.805,0.694,1.7,
C[C@]12C[C@H](O)[C@H]3[C@@H](CCC4=CC(=O)CC[C@@]43C)[C@@H]1CC[C@@H]2C(=O)CO [Corticosterone],0.641,0.712,0.847,0.636,

Compound,Renilla luciferase signal (concentration: 0.1 uM),Renilla luciferase signal (concentration: 1 uM),Renilla luciferase signal (concentration: 10 uM),Renilla luciferase signal (concentration: 100 uM),Renilla luciferase signal (concentration: 0.01 uM)
CC(=O)OC1C(=O)C2(C)C(O)CC3OCC3(OC(C)=O)C2C(OC(=O)c2ccccc2)C2(O)CC(OC(=O)C(O)C(NC(=O)c3ccccc3)c3ccccc3)C(C)=C1C2(C)C (stereo not drawn) [Taxol],0.104,0.111,0.131,0.0793,0.147
Cc1cc(SC2=C(O)C[C@@](CCc3ccc(N)cc3)(C(C)C)OC2=O)c(C(C)(C)C)cc1CO,0.926,1.01,0.952,0.324,
CCCC(CCC)C(=O)O [Valproic acid],0.847,0.87,0.883,1.56,0.788
CC1(C)CC(N=C=O)CC(C)(CN=C=O)C1 (configuration not stated) [Isophorone diisocyanate],0.927,0.855,0.865,0.953,
CCN(CC)CCOc1ccc(C(=C(Cl)c2ccccc2)c2ccccc2)cc1.O=C(O)CC(O)(CC(=O)O)C(=O)O [Clomiphene citrate (1:1)],0.837,0.85,0.818,1.02,
Nc1ccc(S(=O)(=O)c2ccc(N)cc2)cc1 [Dapsone],1.03,1.07,1.2,1.03,
CCN(CC)C(=O)c1cc(S(=O)(=O)Cc2ccccc2)c(N2CCC(c3ccccc3)CC2)cc1N(CC)CCN(C)C.O=C(O)C(F)(F)F [HMR1171 trifluoroacetate (1:1)],0.802,0.767,0.648,0.249,
CCOC(=O)C(C)(C)Oc1ccc(Cl)cc1 [Clofibrate],0.962,1.02,1.17,1.38,
CCCCCCCCCCCCCCC [Pentadecane],0.808,0.899,0.973,1.16,
O=C([O-])c1[nH]n(-c2ccc(S(=O)(=O)[O-])cc2)c(=O)c1/N=N/c1ccc(S(=O)(=O)[O-])cc1.[Na+].[Na+].[Na+] [FD&C Yellow 5],1.1,1.15,1.15,0.999,
Cc1ccc(S(=O)(=O)NC(=O)NN2CCCCCC2)cc1 [Tolazamide],0.729,0.841,0.872,1.19,
CC(=O)OC1CC(C)OC(C)O1 (configuration not stated) [Dimethoxane],1.23,1.1,1.26,1.63,
Cc1ccc2oc(CN(Cc3ccccc3)C(=O)Nc3c(F)cc(F)cc3F)c(-c3ccc(Cl)cc3)c2c1,0.953,0.858,0.846,0.482,
CCOc1ccc2[nH]cc(C(=O)NCc3ccccc3)c(=O)c2n1,1.05,1.12,1.22,0.85,
"c1ccc2occc2c1 [2,3-Benzofuran]",0.785,0.78,0.808,1.07,
Cc1cc(C=C2SC(=O)N(c3ccccc3)C2=O)c(C)n1-c1cccnc1,1.02,1.06,0.979,0.257,
CN(C)[C@@H]1C(O)=C(C(N)=O)C(=O)[C@@]2(O)C(O)=C3C(=O)c4c(O)cccc4[C@@](C)(O)[C@H]3[C@H](O)[C@@H]12.O.O [Oxytetracycline dihydrate],0.636,0.879,0.861,0.964,0.781
CCCCCOC(=O)COc1cc(N2C(=O)C3=C(CCCC3)C2=O)c(F)cc1Cl [Flumiclorac-pentyl],0.9,1.01,0.974,1.62,0.938
